PubChem BioAssay AID1159580 (chemical genetic matrix, 2015)
Where “and” joins values, the source holds several entries; their conditions need not be identical. Equal entries are not always repeated. Hit rate of the full screen: of about 5,500 compounds, about 2,000 (36%) were called active. Another 18% or so got no clear call; they are omitted. Cut-off read from the data, not from the text of the source: active = normalized growth mostly below about 0.91 (no sharp cut-off); inconclusive = no clear call, values can overlap the other calls; inactive = mostly above about 0.92. Some of the results follow.

Assay: chemical genetic growth profiling, strain panel (AID 1159580);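 note: tested at 20 µM; growth read once vehicle control cultures reached saturation at 30 °C; 1 = growth at the plate median or of vehicle wells; lower values mean less growth of the strain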
Conditions: growth OD

Measured: normalized growth

O=C(CCc1ccc(O)cc1)c1c(O)cc(O)cc1O
inactive: S. cerevisiae deletion strains, locus YJR075W, strain HOC1, hits give low values 1.01 | S. cerevisiae deletion strains, locus YKL009W, strain mrt4, hits give low values 1.03 | S. cerevisiae deletion strains, locus YKL068W, hits give low values 1 | S. cerevisiae deletion strains, locus YKL085W, strain MDH1 (second series), hits give low values 1.02 | S. cerevisiae deletion strains, locus YKL085W, strain MDH1, hits give low values 1.02 | S. cerevisiae deletion strains, locus YKL160W, strain elf1, hits give low values 0.978 | S. cerevisiae deletion strains, locus YKL190W, strain CNB1, hits give low values 1.01 | S. cerevisiae deletion strains, locus YKR001C, strain vps1, hits give low values 1.02 | S. cerevisiae deletion strains, locus YKR026C, strain gcn3, hits give low values 1.01 | S. cerevisiae deletion strains, locus YKR091W, strain srl3, hits give low values 1.01 | S. cerevisiae deletion strains, locus YLL001W, strain dnm1, hits give low values 0.985 | S. cerevisiae deletion strains, locus YLL026W, hits give low values 1.01 | S. cerevisiae deletion strains, locus YLL041C, strain sdh2, hits give low values 1.02 | S. cerevisiae deletion strains, locus YLR027C, strain aat2, hits give low values 1.01 | S. cerevisiae deletion strains, locus YLR039C, strain RIC1, hits give low values 1.04 | S. cerevisiae deletion strains, locus YLR058C, strain SHM2, hits give low values 1.01 | S. cerevisiae deletion strains, locus YLR102C, strain apc9, hits give low values 1 | S. cerevisiae deletion strains, locus YLR113W, strain HOG1, hits give low values 0.966 | S. cerevisiae deletion strains, locus YLR221C, strain rsa3, hits give low values 1 | S. cerevisiae deletion strains, locus YLR258W, strain gsy2, hits give low values 1.03 | S. cerevisiae deletion strains, locus YLR262C, strain YPT6 (second series), hits give low values 1.02 | S. cerevisiae deletion strains, locus YLR262C, strain YPT6, hits give low values 1.02 | S. cerevisiae deletion strains, locus YLR268W, strain sec22, hits give low values 0.997 | S. cerevisiae deletion strains, locus YLR320W, strain mms22, hits give low values 1.02 | S. cerevisiae deletion strains, locus YLR330W, strain CHS5, hits give low values 1.01 | S. cerevisiae deletion strains, locus YLR342W, strain FKS1 (second series), hits give low values 1.02 | S. cerevisiae deletion strains, locus YLR342W, strain FKS1, hits give low values 1.01 | S. cerevisiae deletion strains, locus YLR357W, strain rsc2, hits give low values 0.955 | S. cerevisiae deletion strains, locus YLR370C, strain arc18, hits give low values 1.01 | S. cerevisiae deletion strains, locus YLR371W, strain rom2, hits give low values 1 | S. cerevisiae deletion strains, locus YLR384C, strain iki3, hits give low values 1.02 | S. cerevisiae deletion strains, locus YLR418C, strain cdc73, hits give low values 0.991 | S. cerevisiae deletion strains, locus YML016C, strain PPZ1, hits give low values 1.01 | S. cerevisiae deletion strains, locus YML032C, strain rad52, hits give low values 1.07 | S. cerevisiae deletion strains, locus YML120C, strain ndi1, hits give low values 1.01 | S. cerevisiae deletion strains, locus YML124C, strain tub3, hits give low values 1.01 | S. cerevisiae deletion strains, locus YMR058W, strain fet3, hits give low values 0.968 | S. cerevisiae deletion strains, locus YMR078C, strain ctf18, hits give low values 1.02 | S. cerevisiae deletion strains, locus YMR125W, strain sto1, hits give low values 1 | S. cerevisiae deletion strains, locus YMR129W, hits give low values 1.02 | S. cerevisiae deletion strains, locus YMR205C, strain PFK2, hits give low values 1.01 | S. cerevisiae deletion strains, locus YMR223W, strain ubp8, hits give low values 1.04 | S. cerevisiae deletion strains, locus YMR231W, strain pep5, hits give low values 0.988 | S. cerevisiae deletion strains, locus YMR263W, strain SAP30, hits give low values 0.991 | S. cerevisiae deletion strains, locus YMR307W, strain GAS1, hits give low values 0.986 and 1.01 | S. cerevisiae deletion strains, locus YNL067W, strain RPL9B, hits give low values 0.994 | S. cerevisiae deletion strains, locus YNL071W, strain lat1, hits give low values 1.03 | S. cerevisiae deletion strains, locus YNL128W, strain TEP1, hits give low values 0.995 | S. cerevisiae deletion strains, locus YNL153C, strain GIM3, hits give low values 0.991 and 0.975 | S. cerevisiae deletion strains, locus YNL175C, strain NOP13, hits give low values 1 | S. cerevisiae deletion strains, locus YNL183C, strain NPR1, hits give low values 0.947 | S. cerevisiae deletion strains, locus YNL197C, strain WHI3, hits give low values 1 | S. cerevisiae deletion strains, locus YNL209W, strain ssb2, hits give low values 1 | S. cerevisiae deletion strains, locus YNL224C, strain SQS1, hits give low values 0.997 | S. cerevisiae deletion strains, locus YNL233W, strain BNI4, hits give low values 0.985 | S. cerevisiae deletion strains, locus YNL248C, strain rpa49, hits give low values 1.03 | S. cerevisiae deletion strains, locus YNL250W, strain rad50, hits give low values 1.03 | S. cerevisiae deletion strains, locus YNL271C, strain bni1, hits give low values 1.01 | S. cerevisiae deletion strains, locus YNL298W, strain CLA4, hits give low values 1.03 | S. cerevisiae deletion strains, locus YNL307C, strain MCK1, hits give low values 1.03 | S. cerevisiae deletion strains, locus YNL322C, strain KRE1 (second series), hits give low values 0.978 | S. cerevisiae deletion strains, locus YNL322C, strain KRE1, hits give low values 1 and 0.999 | S. cerevisiae deletion strains, locus YNR049C, strain mso1, hits give low values 1.01 | S. cerevisiae deletion strains, locus YNR052C, strain pop2, hits give low values 1.02 | S. cerevisiae deletion strains, locus YOL006C, strain TOP1, hits give low values 1.02 | S. cerevisiae deletion strains, locus YOL012C, strain htz1 0.845 | S. cerevisiae deletion strains, locus YOL147C, strain pex11, hits give low values 1.01 | S. cerevisiae deletion strains, locus YOR001W, strain rrp6, hits give low values 1.03 | S. cerevisiae deletion strains, locus YOR061W, strain CKA2, hits give low values 0.998 | S. cerevisiae deletion strains, locus YOR069W, strain VPS5, hits give low values 0.995 | S. cerevisiae deletion strains, locus YOR070C, strain gyp1, hits give low values 1.02 | S. cerevisiae deletion strains, locus YOR080W, strain dia2, hits give low values 1.01 | S. cerevisiae deletion strains, locus YOR083W, strain WHI5 (second series), hits give low values 1.01 | S. cerevisiae deletion strains, locus YOR083W, strain WHI5, hits give low values 0.982 | S. cerevisiae deletion strains, locus YOR106W, strain vam3, hits give low values 1.02 | S. cerevisiae deletion strains, locus YOR136W, strain idh2, hits give low values 1.02 | S. cerevisiae deletion strains, locus YOR144C, strain elg1, hits give low values 1 | S. cerevisiae deletion strains, locus YOR184W, strain ser1, hits give low values 1.07 | S. cerevisiae deletion strains, locus YOR231W, strain MKK1, hits give low values 0.983 | S. cerevisiae deletion strains, locus YOR265W, strain rbl2, hits give low values 1 | S. cerevisiae deletion strains, locus YOR270C, strain vph1, hits give low values 1.06 | S. cerevisiae deletion strains, locus YOR290C, strain snf2, hits give low values 0.982 | S. cerevisiae deletion strains, locus YOR316C, strain cot1, hits give low values 0.996 | S. cerevisiae deletion strains, locus YPL051W, strain arl3, hits give low values 0.983 | S. cerevisiae deletion strains, locus YPL055C, strain LGE1, hits give low values 0.992 and 1.01 | S. cerevisiae deletion strains, locus YPL078C, strain atp4, hits give low values 1 | S. cerevisiae deletion strains, locus YPL106C, strain sse1, hits give low values 0.976 | S. cerevisiae deletion strains, locus YPL240C, strain hsp82, hits give low values 1.01 | S. cerevisiae deletion strains, locus YPL241C, strain CIN2, hits give low values 1 | S. cerevisiae deletion strains, locus YPL256C, strain CLN2, hits give low values 0.961 | S. cerevisiae deletion strains, locus YPR119W, strain clb2, hits give low values 1.01 | S. cerevisiae deletion strains, locus YPR141C, strain kar3, hits give low values 1.02 | S. cerevisiae deletion strains, locus YPR163C, strain tif3, hits give low values 1.02 | S. cerevisiae deletion strains, locus YPR167C, strain met16, hits give low values 1.01 | S. cerevisiae deletion strains, strain wtn01, hits give low values 0.978 | S. cerevisiae strains, strain wild type, hits give low values 0.998
